Measured values as given in PubChem BioAssay (EPA / NIEHS).
Active and inactive are the calls of the source. The calls were made as follows: active = hit-call score of the fitted dose curve at least 0.9, where 1 is the maximum; inactive = score below 0.9.

Columns and labels:
Conditions in all cases: mRNA level, 48 h; actives raise or lower the signal
[1] = read-out: Caspase-3 (Homo sapiens) (UniProt P42574); experiment: LTEA_HepaRG_CASP3: Life Technologies and Expression Analysis (LTEA) Assay for cysteine-aspartic acid protease (CASP3) using HepaRG (AID 2283477)
Procedure, shortened: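 Differentiated human HepaRG cells in serum-free induction medium were exposed 48 h to 8-point half-log concentrations from 100 uM (0.5% DMSO vehicle). CASP3 mRNA was measured by qRT-PCR, normalised to ACTB, GAPDH and POLR2A, with bidirectional fitting against DMSO.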

[2] = read-out: Cytochrome P450 (CYP24A1), CYP24A1 (gene 1591); experiment: LTEA_HepaRG_CYP24A1: Life Technologies and Expression Analysis (LTEA) Assay for Cytochrome P450 (CYP24A1) using HepaRG (AID 2283478)
Procedure, shortened: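 Differentiated HepaRG cells, pre-cultured 48 h, were exposed in duplicate for 48 h in serum-free induction medium to 8 half-log concentrations (top 100 uM, 0.5% DMSO). CYP24A1 mRNA was quantified by TaqMan qRT-PCR, normalized to ACTB/GAPDH/POLR2A, fitted bidirectionally versus DMSO.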

[3] = read-out: Cytochrome P450 (CYP1A2), CYP1A2 (gene 1544); experiment: LTEA_HepaRG_CYP1A2: Life Technologies and Expression Analysis (LTEA) Assay for Cytochrome P450 (CYP1A2) using HepaRG (AID 2283479)
Procedure, shortened: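 Differentiated human HepaRG cells in serum-free induction medium were exposed in duplicate for 48 h to 8-point half-log concentrations up to 100 uM in 0.5% DMSO. CYP1A2 mRNA measured by qRT-PCR, normalized to ACTB, GAPDH, POLR2A; bidirectional fit vs DMSO.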

[4] = read-out: Cytochrome P450 (CYP2B6), CYP2B6 (gene 1555); experiment: LTEA_HepaRG_CYP2B6: Life Technologies and Expression Analysis (LTEA) Assay for Cytochrome P450 (CYP2B6) using HepaRG (AID 2283481)
Procedure, shortened: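 Differentiated HepaRG cells, serum-free induction medium, exposed 48 h in duplicate to 8-point half-log concentrations from 100 uM in 0.5% DMSO. CYP2B6 mRNA by qRT-PCR, normalized to ACTB, GAPDH, POLR2A; bidirectional fit versus DMSO.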

[5] = read-out: Cytochrome P450 2C19 (Homo sapiens) (UniProt P33261); experiment: LTEA_HepaRG_CYP2C19: Life Technologies and Expression Analysis (LTEA) Assay for CYP2C19 using HepaRG (AID 2283482)
Procedure, shortened: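 Differentiated human HepaRG cells were exposed for 48 h in serum-free induction medium to 8 concentrations (top 100 uM, half-log steps, 0.5% DMSO). CYP2C19 mRNA was measured by qRT-PCR, normalized to ACTB/GAPDH/POLR2A, and fitted bidirectionally against DMSO.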

[6] = read-out: CYP2C8 (gene 1558); experiment: LTEA_HepaRG_CYP2C8: Life Technologies and Expression Analysis (LTEA) Assay for CYP2C8 using HepaRG (AID 2283483)
Procedure, shortened: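 HepaRG (human liver line), 48 h chemical exposure, 8-pt half-log series from 100 uM, 0.5% DMSO vehicle. Readout: CYP2C8 transcript by qRT-PCR, housekeeping-normalized. Bidirectional fit vs DMSO baseline.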

[7] = read-out: CYP2C9 (gene 1559); experiment: LTEA_HepaRG_CYP2C9: Life Technologies and Expression Analysis (LTEA) Assay for CYP2C9 using HepaRG (AID 2283484)
Procedure, shortened: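 HepaRG, 48 h dosing, 8-pt half-log series, top 100 uM, 0.5% DMSO vehicle. Read-out: CYP2C9 transcript by TaqMan qRT-PCR, housekeeping-normalized (ACTB/GAPDH/POLR2A). Gain or loss fitted vs DMSO baseline.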

[8] = read-out: CYP2E1 (gene 1571); experiment: LTEA_HepaRG_CYP2E1: Life Technologies and Expression Analysis (LTEA) Assay for CYP2E1 using HepaRG (AID 2283485)
Procedure, shortened: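 CYP2E1 transcript was measured by TaqMan qRT-PCR in human HepaRG cultures after 48 h chemical exposure (top 100 uM, half-log steps, 0.5% DMSO vehicle). Housekeeping-gene normalization; gain or loss fitted relative to DMSO baseline.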

[9] = read-out: CYP4A11 (gene 1579); experiment: LTEA_HepaRG_CYP4A11: Life Technologies and Expression Analysis (LTEA) Assay for CYP4A11 using HepaRG (AID 2283486)
Procedure, shortened: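 Differentiated HepaRG cells, serum-free induction medium, exposed 48 h in duplicate to 8-point half-log series from 100 uM in 0.5% DMSO. CYP4A11 mRNA measured by qRT-PCR, normalized to ACTB, GAPDH, POLR2A; bidirectional fit versus DMSO.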

[10] = read-out: Cytochrome P450 3A4 (Homo sapiens) (UniProt P08684); experiment: LTEA_HepaRG_CYP3A4: Life Technologies and Expression Analysis (LTEA) Assay for CYP3A4 using HepaRG (AID 2283487)
Procedure, shortened: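 Differentiated HepaRG cells in serum-free induction medium exposed in duplicate for 48 h to 8 half-log concentrations up to 100 uM in 0.5% DMSO. CYP3A4 mRNA measured by qRT-PCR normalized to ACTB, GAPDH and POLR2A; bidirectional fit versus DMSO.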

[11] = read-out: DNA damage-inducible transcript 3 (DDIT3), DDIT3 (gene 1649); experiment: LTEA_HepaRG_DDIT3: Life Technologies and Expression Analysis (LTEA) Assay for DNA damage-inducible transcript 3 (DDIT3) using HepaRG (AID 2283488)
Procedure, shortened: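 qRT-PCR readout (Fluidigm TaqMan), housekeeping-normalized to ACTB, GAPDH, POLR2A. HepaRG cells, 48 h exposure, 8-point half-log series from 100 uM in 0.5% DMSO, duplicates. Gain or loss of signal fitted against DMSO baseline.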

[12] = read-out: Pro-epidermal growth factor (Homo sapiens) (UniProt P01133); experiment: LTEA_HepaRG_EGF: Life Technologies and Expression Analysis (LTEA) Assay for Epidermal growth factor (EGF) using HepaRG (AID 2283489)
Procedure, shortened: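 Differentiated human HepaRG cells, plated 48 h then switched to serum-free induction medium, were exposed for 48 h to test chemicals (8-point half-log series, top 100 uM, 0.5% DMSO). EGF mRNA was quantified by qRT-PCR, normalized to ACTB, GAPDH, POLR2A.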

[13] = read-out: Early growth response protein 1 (EGR1) transcription factor, EGR1 (gene 1958); experiment: LTEA_HepaRG_EGR1: Life Technologies and Expression Analysis (LTEA) Assay for Early growth response protein 1 (EGR1) transcription factor using HepaRG (AID 2283490)
Procedure, shortened: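 HepaRG, 48 h exposure, 8-pt half-log series from 100 uM, 0.5% DMSO vehicle; EGR1 transcript by TaqMan qRT-PCR (Fluidigm array), housekeeping-normalized; bidirectional fit relative to DMSO baseline.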

[14] = read-out: Ezrin (EZR), EZR (gene 7430); experiment: LTEA_HepaRG_EZR: Life Technologies and Expression Analysis (LTEA) Assay for Ezrin (EZR) using HepaRG (AID 2283491)
Procedure, shortened: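 Differentiated human HepaRG cells, 48 h after plating, were exposed in serum-free induction medium for 48 hours to eight half-log concentrations up to 100 uM in 0.5% DMSO. EZR mRNA was measured by TaqMan qRT-PCR, normalized to ACTB, GAPDH and POLR2A, and fitted bidirectionally against DMSO.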

[15] = read-out: Cytochrome P450 3A7 (Homo sapiens) (UniProt P24462); experiment: LTEA_HepaRG_CYP3A7: Life Technologies and Expression Analysis (LTEA) Assay for CYP3A7 using HepaRG (AID 2283492)
Procedure, shortened: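 HepaRG cells plated 48 h, then dosed in serum-free induction medium for 48 h at 8 concentrations (top 100 uM, half-log steps, 0.5% DMSO). CYP3A7 mRNA by qRT-PCR, normalised to ACTB/GAPDH/POLR2A; bidirectional fit versus DMSO.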

[16] = read-out: CYP3A5 (gene 1577); experiment: LTEA_HepaRG_CYP3A5: Life Technologies and Expression Analysis (LTEA) Assay for CYP3A5 using HepaRG (AID 2283493)
Procedure, shortened: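 qRT-PCR read-out: CYP3A5 transcript in HepaRG lysates, housekeeping-normalized (ACTB/GAPDH/POLR2A), fitted bidirectionally against 0.5% DMSO baseline. Exposure 48 h, eight half-log concentrations up to 100 uM, duplicates.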

[17] = read-out: Fatty Acid-Binding Protein 1 (FABP1), FABP1 (gene 2168); experiment: LTEA_HepaRG_FABP1: Life Technologies and Expression Analysis (LTEA) Assay for Fatty Acid-Binding Protein 1 (FABP1) using HepaRG (AID 2283494)
Procedure, shortened: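 qRT-PCR readout of FABP1 transcript (normalized to three housekeeping genes) after 48 h chemical exposure of HepaRG cells; eight concentrations, half-log steps, max 100 uM, 0.5% DMSO vehicle; gain or loss fitted relative to DMSO baseline.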

[18] = read-out: Cytochrome P450 4A22 (Homo sapiens) (UniProt Q5TCH4); experiment: LTEA_HepaRG_CYP4A22: Life Technologies and Expression Analysis (LTEA) Assay for Cytochrome P450 4A22 (CYP4A22) using HepaRG (AID 2283495)
Procedure, shortened: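 qRT-PCR of CYP4A22 mRNA (Fluidigm TaqMan, normalized to three housekeeping genes) after 48 h chemical exposure of HepaRG cells; 8-point half-log series, top 100 uM, 0.5% DMSO vehicle. Bidirectional curve fitting vs DMSO baseline.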

[19] = read-out: Cytochrome P450 7A1 (Homo sapiens) (UniProt P22680); experiment: LTEA_HepaRG_CYP7A1: Life Technologies and Expression Analysis (LTEA) Assay for Cytochrome P450 7A1 (CYP7A1) using HepaRG (AID 2283496)
Procedure, shortened: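 Using 0.5% DMSO as vehicle and baseline, chemicals were tested in duplicate over an 8-point range from 100 uM on HepaRG cells for 48 h; qRT-PCR signals were normalised to ACTB, GAPDH and POLR2A.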

[20] = read-out: cysteine-aspartic acid protease (CASP8), CASP8 (gene 841); experiment: LTEA_HepaRG_CASP8: Life Technologies and Expression Analysis (LTEA) Assay for cysteine-aspartic acid protease (CASP8) using HepaRG (AID 2283480)
Procedure, shortened: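 qRT-PCR readout of CASP8 mRNA, normalized to three housekeeping genes, after 48 h chemical exposure of HepaRG cells; 8-point half-log series, top 100 uM, 0.5% DMSO vehicle. Bidirectional curve fitting against DMSO baseline.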

Measured: AC50

Sequence of Caspase-3 (Homo sapiens) (P42574 whole entry, looked up): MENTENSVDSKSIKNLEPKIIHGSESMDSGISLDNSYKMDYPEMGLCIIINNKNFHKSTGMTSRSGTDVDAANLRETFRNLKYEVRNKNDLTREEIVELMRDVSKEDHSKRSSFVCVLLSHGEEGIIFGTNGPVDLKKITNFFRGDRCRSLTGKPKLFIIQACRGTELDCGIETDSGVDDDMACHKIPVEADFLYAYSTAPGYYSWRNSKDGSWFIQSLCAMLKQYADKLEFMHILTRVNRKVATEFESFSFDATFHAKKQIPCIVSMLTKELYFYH
Sequence of Cytochrome P450 2C19 (Homo sapiens) (P33261 whole entry, looked up): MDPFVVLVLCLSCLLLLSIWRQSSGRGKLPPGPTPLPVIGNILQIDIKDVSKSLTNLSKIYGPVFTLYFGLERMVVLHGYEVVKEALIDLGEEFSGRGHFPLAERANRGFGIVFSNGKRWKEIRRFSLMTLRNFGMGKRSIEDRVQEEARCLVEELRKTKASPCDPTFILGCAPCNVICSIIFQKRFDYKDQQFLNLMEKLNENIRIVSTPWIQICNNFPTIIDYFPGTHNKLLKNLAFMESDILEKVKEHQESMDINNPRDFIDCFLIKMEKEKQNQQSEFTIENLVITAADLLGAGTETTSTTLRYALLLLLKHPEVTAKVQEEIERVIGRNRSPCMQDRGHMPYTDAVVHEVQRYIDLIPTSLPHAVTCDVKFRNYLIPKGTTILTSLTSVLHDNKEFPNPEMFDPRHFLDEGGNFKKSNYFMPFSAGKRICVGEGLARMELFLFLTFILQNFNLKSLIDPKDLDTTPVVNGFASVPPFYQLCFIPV
Sequence of Cytochrome P450 3A7 (Homo sapiens) (P24462 whole entry, looked up): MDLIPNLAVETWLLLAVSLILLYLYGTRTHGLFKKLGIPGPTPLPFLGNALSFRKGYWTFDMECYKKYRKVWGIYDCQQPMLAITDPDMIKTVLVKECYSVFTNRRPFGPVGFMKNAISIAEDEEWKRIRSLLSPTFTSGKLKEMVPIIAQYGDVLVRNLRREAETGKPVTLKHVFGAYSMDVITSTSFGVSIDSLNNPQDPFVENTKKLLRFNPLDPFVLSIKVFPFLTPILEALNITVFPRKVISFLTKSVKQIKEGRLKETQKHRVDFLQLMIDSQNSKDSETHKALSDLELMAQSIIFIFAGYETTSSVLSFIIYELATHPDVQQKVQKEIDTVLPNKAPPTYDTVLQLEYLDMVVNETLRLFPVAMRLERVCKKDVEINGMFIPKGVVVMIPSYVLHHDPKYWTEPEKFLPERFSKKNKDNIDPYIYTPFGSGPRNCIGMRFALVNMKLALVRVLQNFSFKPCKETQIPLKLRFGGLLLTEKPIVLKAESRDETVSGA
Sequence of Cytochrome P450 3A4 (Homo sapiens) (P08684 whole entry, looked up): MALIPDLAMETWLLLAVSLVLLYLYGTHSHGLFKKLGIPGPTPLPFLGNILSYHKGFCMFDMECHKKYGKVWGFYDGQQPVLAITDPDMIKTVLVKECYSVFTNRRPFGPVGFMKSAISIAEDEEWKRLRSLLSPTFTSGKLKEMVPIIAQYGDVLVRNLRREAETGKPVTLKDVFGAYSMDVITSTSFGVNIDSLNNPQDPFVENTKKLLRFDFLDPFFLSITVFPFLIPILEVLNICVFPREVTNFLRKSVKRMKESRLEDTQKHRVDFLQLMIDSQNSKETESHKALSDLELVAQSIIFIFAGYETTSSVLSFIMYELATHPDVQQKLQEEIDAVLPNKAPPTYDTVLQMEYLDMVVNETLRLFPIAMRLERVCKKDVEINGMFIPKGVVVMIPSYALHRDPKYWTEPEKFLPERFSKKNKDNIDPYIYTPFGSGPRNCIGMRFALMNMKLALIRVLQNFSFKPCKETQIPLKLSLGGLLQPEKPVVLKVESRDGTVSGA

CN(C)c1ccc(Cc2ccc(N(C)C)cc2)cc1
inactive: [2] | [11] | [12] | [13] | [14] | [16] | [17] | [19]
active: [1] 50 µM | [3] 13 µM | [4] 1.6 µM | [5] 12.5 µM | [6] 90.6 µM | [7] 90.8 µM | [8] 50 µM | [9] 89 µM | [10] 2.5 µM | [15] 11.6 µM | [18] 50 µM

Cc1[nH]cnc1C[C@H]1CCc2c(C)c3ccccc3n2C1=O
active: [3] 5.56 µM | [20] 66.7 µM | [4] 29 µM | [5] 30.6 µM | [6] 22.9 µM | [7] 28.7 µM | [8] 17.6 µM | [9] 13.2 µM | [11] 27.4 µM | [13] 70.2 µM | [14] 11.8 µM | [17] 17.1 µM | [19] 22.6 µM
inactive: [1] | [2] | [12] | [16]

O=C(O)CCN(C1(C(=O)NO)CCCC1)S(=O)(=O)c1ccc(Oc2ccc(F)cc2)cc1
active: [10] 22.8 µM
not listed: [18]
inactive: all other assays above

C=CCCCCCCCCC(=O)O
active: [3] 50 µM
not listed: [20]
inactive: all other assays above

COC(=O)c1ccccc1O
not listed: [18]
inactive: all other assays above

COC(=O)CC(=O)OC
active: [4] 1.93 µM | [5] 3.31 µM | [8] 33 µM | [10] 2.53 µM | [15] 3.64 µM | [17] 50 µM | [19] 50 µM
not listed: [20]
inactive: all other assays above

CCCCCCc1ccc(O)cc1O
not listed: [20]
inactive: all other assays above

Clc1nc(Cl)c(Cl)c(Cl)c1Cl
not listed: [20]
inactive: all other assays above

Cn1cnc([N+](=O)[O-])c1Sc1ncnc2nc[nH]c12
active: [3] 0.9 µM | [4] 5.23 µM | [6] 7.61 µM | [7] 9.87 µM | [8] 1.45 µM | [9] 0.324 µM | [11] 9.59 µM | [13] 13 µM | [17] 27 µM | [19] 2.09 µM
inactive: [1] | [2] | [20] | [12] | [14] | [16]

CC[C@H]1OC(=O)[C@H](C)[C@@H](O[C@H]2C[C@@](C)(OC)[C@@H](O)[C@H](C)O2)[C@H](C)[C@@H](O[C@@H]2O[C@H](C)C[C@H](N(C)C)[C@H]2O)[C@](C)(O)C[C@@H](C)C(=O)[C@H](C)[C@@H](O)[C@]1(C)O
active: [3] 59.1 µM | [4] 5.59 µM | [8] 16 µM | [10] 19.6 µM | [15] 13.9 µM
not listed: [20]
inactive: all other assays above

CC(C)CCO
not listed: [12] | [18] | [19]
inactive: all other assays above

Cc1ccc(O)cc1
inactive: [1] | [20] | [11] | [12] | [13] | [14] | [17]

CNS(=O)(=O)c1cc(C(=O)N2CCC(CCN3C4CCC3CC(n3c(C)nc5ccccc53)C4)(c3cccc(F)c3)CC2)c(Cl)cc1F (configuration not stated)
inactive: [1] | [2] | [10] | [12] | [13] | [16]
active: [3] 27.2 µM | [4] 21.7 µM | [5] 50 µM | [6] 25.7 µM | [7] 19.2 µM | [8] 17.7 µM | [9] 18.5 µM | [11] 29 µM | [14] 29.6 µM | [15] 9.92 µM | [17] 18.4 µM | [19] 21.5 µM
